High-throughput results from PubChem BioAssay.
MITF TRPM1 HTS: MITF TRPM1 promoter activation in melanoma cells; SK-MEL-5 TRPM1-promoter luciferase, 24 h; % of positive control, neutral wells = 0; activation, % at 12.5 µM; actives 0.75% (n = 300,000);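 active = mean activation of at least 80% with every replicate also reaching 80%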;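 note: 0% = neutral control wells and 100% = parthenolide positive control wells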
esBAF inh: inhibitors of esBAF chromatin remodeling in mouse ES cells | reporter increase, % at 12.5 µM | Bmi1-luciferase knock-in reporter, 24 h; 100% = twice the neutral-well signal | actives 2% (n = 350,000); in the data active = activation above about 40%;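 note: 0% = median of the plate's neutral control wells and 100% = double that signal; a rise in the Bmi1 reporter signal indicates esBAF inhibition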
Wnt act: activators of Wnt/beta-catenin signaling; Wnt/beta-catenin reporter cell assay, activator, plate reader; activation, % at 9.35 µM; actives 1.2% (n = 300,000); in the data active = activation above about 30%, passing the limit was not always enough;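 note: 0% = neutral control wells and 100% = positive control wells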
rRNA inh HTS: selective bacterial rRNA inhibition in E. coli; E. coli WT GFP vs humanized-ribosome RFP mutants, fluorescence, 24 h; active compounds read low; DMSO median 0, no signal -100; GFP signal change (wild-type ribosome), % (test concentration not listed); actives 1.6% (n = 350,000); AID 720706;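 active = significant combined selectivity score with lowered wild-type GFP, culture density cut under 30%, mutant RFP and density less affected; inactive = any of these conditions unmet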
AF4-AF9 inh: blocks AF4 peptide binding to human AF9 | AlphaScreen, biotin-AF4 peptide binding to FLAG-AF9 | actives 0.47% (n = 350,000) | AID 651704 | inhibition, % at 10 µM | P42568;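 active = every replicate reaching a set inhibition limit, whatever the replicate mean, cut at about 25% in these data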;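 note: 0% = plate neutral control median and 100% = total signal loss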
Target sequence (P42568 whole entry, looked up): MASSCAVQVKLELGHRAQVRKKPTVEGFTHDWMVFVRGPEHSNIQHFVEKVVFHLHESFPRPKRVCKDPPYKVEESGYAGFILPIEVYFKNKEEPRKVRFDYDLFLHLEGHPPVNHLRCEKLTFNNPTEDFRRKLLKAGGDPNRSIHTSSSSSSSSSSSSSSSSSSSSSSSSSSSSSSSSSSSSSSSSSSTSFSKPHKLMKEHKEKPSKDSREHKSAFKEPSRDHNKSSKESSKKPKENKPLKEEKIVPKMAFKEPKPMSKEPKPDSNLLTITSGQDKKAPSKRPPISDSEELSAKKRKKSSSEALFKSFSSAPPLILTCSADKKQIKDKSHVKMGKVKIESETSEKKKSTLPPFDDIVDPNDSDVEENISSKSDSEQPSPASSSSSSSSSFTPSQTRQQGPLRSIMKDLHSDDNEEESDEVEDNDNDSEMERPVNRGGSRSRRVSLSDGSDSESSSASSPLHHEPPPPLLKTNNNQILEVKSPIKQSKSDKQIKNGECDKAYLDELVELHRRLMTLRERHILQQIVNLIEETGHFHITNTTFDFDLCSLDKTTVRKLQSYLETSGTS
An asterisk follows results filed as active; ? = inconclusive; . = no result shown. Hits are enriched below; roughly 3.7% of the tested compounds scored in any of these assays.

SMILES | MITF TRPM1 HTS | esBAF inh | Wnt act | rRNA inh HTS | AF4-AF9 inh
COc1ccccc1CNC(=O)[C@H](C)NC(=O)C1CCN(C(=O)[C@@H]2CCCN2C(=O)OC(C)(C)C)CC1 | 14 | 12 | -2 | . | -3
Cc1ccc(-n2nnc(-c3cnc4ccccc4c3)n2)cc1 | -6 | -37 | 23 | 11 | 2
O=C1C=C(NCCc2cc(Br)c(O)c(Br)c2)C(=O)c2ncccc21 | -109 | . | -6 | -27* | -6
COc1ccc(CCNS(=O)(=O)c2ccccc2[N+](=O)[O-])cc1OC | . | -11 | -2 | -2 | 0
O=C(C[C@H]1C[C@@H]2c3cc(NC(=O)c4ccc5c(c4)OCO5)ccc3O[C@@H]2[C@H](CO)O1)NCc1cccc(F)c1 | . | 1 | . | -1 | -3
O=C(Nc1ccc2oc(-c3ccc(Cl)c(Cl)c3)nc2c1)c1ncn[nH]1 | 55 | 52* | 42* | . | .
NC(=O)c1ccsc1NC(=O)c1ccc(S(=O)(=O)N2CCCC2)cc1 | 27 | 38 | 12 | -5 | 2
CCOC(=O)C1CCCN(C(=O)COc2ccc(S(=O)(=O)N3CCOCC3)cc2)C1 (stereo not drawn) | -7 | -1 | -1 | 6 | -1
O=C(CCCN1C(=O)/C(=C/c2ccc(F)cc2)SC1=S)NC1CCS(=O)(=O)C1 (stereo not drawn) | -11 | -6 | -2 | 9 | 2
COc1cc(C(F)(F)F)ccc1C(=O)NCCc1ccco1 | 107* | 60* | 4 | -9 | -2
N#CC1CC(c2ccccc2)=NN1c1ccccc1[N+](=O)[O-] (stereo not drawn) | 14 | 52* | 10 | -34 | 18
CCOc1cccc2sc(N(CCCN(C)C)C(=O)c3ccc(S(=O)(=O)N(C)Cc4ccccc4)cc3)nc12 | -94 | -1 | -2 | -39* | 18
N#C/C(=C/Nc1ccccc1)c1ccsc1 | 18 | 12 | . | . | .
COC(=O)c1sc(N)c(C(=O)OC)c1COC(=O)CNS(=O)(=O)c1ccc(C)c(C)c1 | -6 | . | . | -14 | 8
COc1ccc2cc(CCNC(=O)c3cccs3)c(=O)[nH]c2c1 | 90* | 72* | 51* | -3 | 12
CCOC(=O)c1cnc(SCCc2ccccc2)nc1N | 95* | 42* | 37* | . | .
COc1ccccc1Nc1nc(C)c(C(=O)Nc2ccccc2)s1 | 20 | 32 | 6 | -32* | 2
COc1cc(N=Nc2ccc(C(=O)N(C)C)cc2)c(C)cc1N | 2 | 58* | -3 | -15 | 10
COc1ccc(CC(=O)NCC(=O)N/N=C/c2c[nH]c3ccccc23)cc1 | 1 | -1 | 8 | -37* | -1
S=c1[nH]nc2nnc3ccccc3n12 | -16 | -3 | -1 | -32* | 0
CCc1nnc(NC(=O)CSc2nnc(-c3ccccc3OC)n2-c2ccccc2)s1 | -10 | 1 | -3 | . | .
Cc1ccc(NC(=O)c2cc(-c3ccco3)on2)cc1 | 90* | . | . | . | .
Cc1sc2ncnc(N3CCN(Cc4ccccc4)CC3)c2c1-c1ccc(F)cc1 | -4 | -2 | -6 | -14 | 12
CC(C)C(NC(=O)OCc1ccccc1)C(=O)O (stereo not drawn) | 6 | -10 | 4 | . | .
Cc1ccc(N2C(=O)c3ccc(N)cc3C2=O)cc1 | . | 67* | 69* | . | .
SMILES | MITF TRPM1 HTS | esBAF inh | Wnt act | rRNA inh HTS | AF4-AF9 inh
COc1cccc(-c2ccc3c(c2)O[C@@H](CN(C)Cc2cncnc2)[C@@H](C)CN([C@@H](C)CO)S3(=O)=O)c1 | . | 4 | . | -6 | 2
Cc1cnc(C(=O)OCC(=O)Nc2sc3c(c2C#N)CCC3)cn1 | -10 | -3 | 0 | 8 | -14
COc1cc(C(=O)Nc2ccc(S(=O)(=O)Nc3nccc(C)n3)cc2)cc(OC)c1OC | 2 | . | . | . | .
CCOC(=O)c1ccc(NCc2nc3ccccc3[nH]2)cc1 | 57 | 50* | ? | 2 | 6
CCc1ccc(OCC(=O)NC2CCCCC2)c(Br)c1 | 101* | ? | 27 | -14 | 0
C[C@@H]1CN([C@H](C)CO)C(=O)Cc2cc(N(C)C)ccc2O[C@@H]1CN(C)S(=O)(=O)c1ccc(F)cc1 | . | -3 | . | 2 | 2
Cc1sc2nc(C(C)C)oc(=O)c2c1C | -10 | -10 | -1 | . | .
O=C(Nc1ccc(-c2cnco2)cc1)c1ccccc1 | 86* | . | 21 | 2 | -4
O=C(Cc1ccc(-n2c(=S)[nH]c3ccccc3c2=O)cc1)N1CCN(c2ccccc2)CC1 | 12 | 7 | . | . | .
O=S(=O)(Nc1ccc2c(c1)OCCO2)c1ccc(Br)s1 | -8 | 3 | -1 | -21 | -18
CSc1ccc(C2CC(=O)Nc3nc(SC)[nH]c(=O)c32)cc1 (stereo not drawn) | 10 | . | 0 | 13 | 0
